Screening data from PubChem.
In the library only some 10% were active in any assay of this set; here they are far more common.
KB-V1 MDR tox: KB-V1 MDR subline cytotoxicity | KB-V1 MDR cells viability, CellTiter-Glo, 72 h | Potency, µM (series often up to 46.1 µM), usual class: cytotoxic | hit rate 3.4% among 400,000 | AID 1347076; also: % is scaled to controls: 0 for no effect and ±100 for the full control effect; nearly all actives have a fitted effect of over 60% in size
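Readout: CellTiter-Glo luminescence, 10 min after addition. Cells: KB-V1 MDR subline, 72 h at 37 degrees C with compound. Analysis: corrected, normalized data fitted to concentration-effect curves.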
RORgamma inh: ROR gamma (mouse) transcription inhibition; P51450; Potency, µM (series often up to 53.6 µM), for the others: top-dose activity change, negative = inhibition, most hits filed as inhibitors; hit rate 5.4% among 310,000; AID 2551; Drosophila S2 Gal4-RORgamma UAS-luciferase reporter, 20 h; also: % is scaled to controls: 0 for no effect and ±100 for the full control effect; nearly all actives have a fitted effect of over 60% in size
Target sequence (P51450 whole entry, looked up, the tested form may be a part): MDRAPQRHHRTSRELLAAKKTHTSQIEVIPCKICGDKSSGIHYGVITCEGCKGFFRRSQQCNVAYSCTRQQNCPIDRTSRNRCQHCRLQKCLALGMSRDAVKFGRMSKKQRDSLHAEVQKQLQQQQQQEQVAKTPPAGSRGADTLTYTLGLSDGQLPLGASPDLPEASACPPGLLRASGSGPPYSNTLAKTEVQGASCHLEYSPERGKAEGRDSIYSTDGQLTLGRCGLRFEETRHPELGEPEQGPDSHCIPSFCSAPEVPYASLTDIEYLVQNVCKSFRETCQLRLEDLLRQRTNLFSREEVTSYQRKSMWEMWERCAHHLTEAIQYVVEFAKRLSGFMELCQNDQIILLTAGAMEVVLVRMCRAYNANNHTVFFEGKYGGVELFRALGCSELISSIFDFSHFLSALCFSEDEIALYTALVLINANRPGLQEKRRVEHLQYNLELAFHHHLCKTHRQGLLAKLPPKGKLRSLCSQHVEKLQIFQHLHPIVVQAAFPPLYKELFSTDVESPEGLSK
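Drosophila Schneider cells stably carrying a metallothionein-driven Gal4 DBD–ROR gamma fusion and a UAS-Photinus luciferase reporter were exposed to compound for 1 hr, then induced with copper sulfate (700 uM final) for 20 hr at ambient temperature before luminescence reading.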
SW480 rerep: inducers of DNA re-replication in SW480 colon cancer cells. SW480 DNA re-replication, Hoechst DNA content imaging, 48 h. Potency, µM (highest dose often 46.1 µM), for the others: at the highest dose re-replication activation, hits mostly activators. hit rate 1.8% among 340,000; also: % of control where 0% means no effect; nearly all actives have a fitted effect of over 55% in size
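Treated cells incubate 48 hr (37 C, 5% CO2), are stained 40 min with Hoechst, and nuclear fluorescence is enumerated; a rise in nuclei with high DNA signal marks re-replication.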
MCF10A rerep: inducers of DNA re-replication in MCF 10A breast cells | MCF 10A DNA re-replication, Hoechst nuclear intensity, 48 h | AID 624296 | Potency, µM (highest dose often 46.1 µM), inactives show top-dose activity, positive = re-replication, most hits filed as activators | hit rate 2.9% among 350,000; also: % of control where 0% means no effect; nearly all actives have a fitted effect of over 50% in size
VP16 counter: Gal4-VP16 reporter inhibition counter-screen | hit rate 3.5% among 310,000 | Potency, µM (top dose mostly 53.6 µM), inactives show top-dose activity, negative = inhibition, actives largely listed as inhibitors | Drosophila S2 Gal4-VP16 UAS-luciferase, luminescence, 20 h;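 also: Gal4-VP16 expression switched on by copper sulfate through the metallothionein promoter; % is scaled to controls: 0 for no effect and ±100 for the full control effect; nearly all actives have a fitted effect of over 50% in size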
KB-3-1 tox: kills parental KB-3-1 adenocarcinoma cells; KB-3-1 viability, CellTiter-Glo ATP luminescence, 72 h; Potency, µM (doses to about 46.1 µM), actives largely listed as cytotoxic; hit rate 1.4% among 400,000; AID 1347075; also: % is scaled to controls: 0 for no effect and ±100 for the full control effect; nearly all actives have a fitted effect of over 60% in size
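Here the drug-naive KB-3-1 line serves as comparator for MDR sub-line selectivity; cells received compound titrations, 72 h at 37 °C, then CellTiter-Glo readout.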
* marks the source's active call; other numbers are inactive results; i = inactive; ? = inconclusive; . = not tested or not shown; ! = not active in a repeat; [ ] = dose if it differs, or a comment. Calls follow the shape of the dose curve; as a rule, active = well fitted curve in the direction sought with a large enough effect; inconclusive = small, poorly fitted or top-dose-only effect, or another doubt; inactive = no such curve, though single readings can be large; an effect the other way counts as inactive or inconclusive. Potency is read from the fitted curve at half-maximal effect.

SMILES	KB-V1 MDR tox	RORgamma inh	SW480 rerep	MCF10A rerep	VP16 counter	KB-3-1 tox
N#C/C(=C\c1ccco1)Sc1nc2ccccc2s1	i	-10%	?	?	13µM*	i
Cc1ccc(C(=O)c2oc3ccccc3c2NC(=O)Cc2coc3cc(C)ccc23)cc1	i	.	.	.	.	i
c1ccc(N2CCN(c3nc(-c4cccs4)nc4ccccc34)CC2)cc1	i	-13%	-1%	23µM*	-5%	i
COc1cccc(-n2sc3c(c2=S)-c2cc(OC)ccc2NC3(C)C)c1	?	?	?	?	-8%	?
O=c1[nH]c(SCc2ccc(Br)cc2)nc2c1CCCC2	i	.	.	.	.	i
Cn1c2ccc(F)cc2c2ncn(Cc3ccco3)c(=O)c21	4.1µM*	?	0%	?	-6%	i
COc1cc(C2NC(=S)NC(C)=C2C(=O)c2ccccc2)ccc1O (stereo not drawn)	?	-21%	-9%	?	0%	i
Cc1cc(C(=O)Nc2nc3ccc(Cl)cc3s2)nn1C	?	?	6.5µM*	0%	-14%	i
COc1cc(NC(=S)NCCc2ccccc2)c(OC)cc1NC(=O)CC(C)C	i	10µM*	0%	2%	?	i
CC(Oc1cccc2cccnc12)C(=O)N/N=C/c1ccccc1 (stereo not drawn)	?	18%	2%	3%	-1%	i
COc1cccc(Cl)c1NC(=O)N1CCc2c([nH]c3ccccc23)C1C(F)(F)F (stereo not drawn)	i	?	?	5.8µM*	-4%	i
CC(=O)c1cccc(NC(=O)CCc2c(C)nc3c(-c4ccc(F)cc4)c(C)nn3c2C)c1	i	.	.	.	.	i
CCN(CC)CCC(c1ccc(N(C)C)cc1)c1c(OC)cc(OC)c2c(C)cc(=O)oc12 (stereo not drawn)	.	?	.	.	-9%	.
Cc1cccnc1NC(=O)CNC(=O)c1sc2ccccc2c1Cl	i	.	2%	1%	.	i
Cc1ccc(C(C)NC(=S)NCc2ccc(F)cc2)c(C)c1 (stereo not drawn)	.	2.5µM*	-4%	18%	4.5µM*	.
CN(C)/C=C/C(=O)c1ccc2noc(-c3cccc(F)c3)c2c1	i	9%	-23%	?	-4%	i
Cn1c(CN2CCCCC2)nc2cc(NC(=O)c3ccc(F)cc3)ccc21	21µM*	19%	?	9%	19%	?
COc1ccc(Cc2nnc(NC(=O)c3ccccc3[N+](=O)[O-])s2)cc1	i	-2%	-75%	23µM*	2%	i
C=C(C)c1cccc(C(C)(C)NC(=O)Nc2ccc(C(C)=O)cc2)c1	18µM*	?	?	?	1%	i
COc1ccc(NC(=S)N/N=C2\CC(C)(C)Oc3ccc(O)cc32)cc1	i	6.3µM*	-7%	27%	5.6µM*	i
CC(=O)Nc1ccc(S(=O)(=O)N2CCC(n3c(C)nc4cccnc43)CC2)cc1	i	.	.	.	.	i
CN(C)c1ccc(-c2ccc3ncnc(-n4ccnc4)c3c2)cc1	.	7.1µM*	.	.	13µM*	.
COc1ccc(CNC(=O)C2CCN(S(=O)(=O)c3ccc4c(ccn4C)c3)CC2)cc1	i	.	.	.	.	i
COC(=O)c1sc(-c2ccc(C(C)(C)C)cc2)cc1NC(=O)c1ccccc1C(=O)O	i	45%	2%	?	-7%	i
CCCCn1c(=S)[nH]c2c(oc3ccc(Cl)cc32)c1=O	.	1.1µM*	.	.	?	.
SMILES	KB-V1 MDR tox	RORgamma inh	SW480 rerep	MCF10A rerep	VP16 counter	KB-3-1 tox
CC(=O)c1ccc(NC(=S)N2CCC(O)CC2)cc1	i	43%	1%	-1%	5%	i
O=C1CCCC2=C1C(c1ccc(O)c(O)c1)c1c(ccc3ncccc13)N2 (stereo not drawn)	i	17%	2%	1%	-5%	i
CN1CCN(c2nc(-c3ccccc3O)nc3ccccc23)CC1	i	8.9µM*	?	-2%	-14%	i
O=C(CCCOc1ccc(Cl)cc1Cl)Nc1ccccn1	i	36%	5%	-6%	-12%	i
COC(=O)Nc1ccc(S(=O)(=O)Nc2cccc3ccccc23)cc1	15µM*	?	?	30%	18µM*	?
O=C(NCCN1CCN(Cc2ccccc2)CC1)C1c2ccccc2C(=O)N2CCc3ccccc3C12 (stereo not drawn)	i	14%	-10%	-3%	-1%	i
CCOc1ccccc1-n1c(SCC(=O)N2CCCc3ccccc32)nnc1-c1cccnc1	7.3µM*	2%[10 µM]	-73%	?	1%	i
COc1ccccc1NC(=O)C1=C(C)Nc2nc(SCc3ccccc3Cl)nn2C1c1ccncc1 (stereo not drawn)	i	.	.	.	.	i
C/C(=N\Nc1cc(Cl)nc(C)n1)c1ccccc1	i	34%	-3%	6%	-3%	?
O=C(Cc1ccccc1)N/N=C/c1ccc([N+](=O)[O-])s1	15µM*	?	?	?	?	?
CC(=O)c1c(C)[nH]c(C(=O)NNC(=O)COc2cc(C)ccc2C(C)C)c1C	i	.	?	1%	.	i
COc1ccc(-n2c(COc3ccccc3)n[nH]c2=S)cc1	i	7.1µM*	-2%	6%	-11%	i
O=C1NC2(CCCCC2)C(=O)N1CC(=O)N1CCc2ccccc21	i	.	9%	-28%	.	i
CSc1ncccc1C(=O)Nc1ccccc1N1CCOCC1	21µM*	.	-11%	1%	.	i
CC(=O)C1=C(c2ccc(Br)cc2)C(=O)c2ccccc2C1=O	7.3µM*	14µM*	8.2µM*	7.3µM*	6.3µM*	?
C=CCSc1cc(C)nc2c(-c3ccccc3)cnn12	8.2µM*	10µM*	?	11%	?	?
CC(C)c1ccc(NC(=S)N(C)CCc2ccccn2)cc1	23µM*	?	-11%	-3%	?	i
COc1cc(N(C)C)ccc1[C@]1(O)C(=O)N(C)c2ccc(Br)cc21	?	.	.	.	.	i
CC(=O)c1ccc(N2CCN(C(=O)c3cc(S(=O)(=O)N4CCCCCC4)cn3C)CC2)cc1	?	.	.	.	.	i
O=[N+]([O-])c1ccc(Nc2ccc(F)cc2)nc1	?	29%	0%	-2%	?	i
COc1cc(/C=N/NC(=S)Nc2cccc(S(=O)(=O)N(C)C)c2)ccc1O	i	3.5µM*	-4%	28%	3.5µM*	i
COc1ccccc1CN1CCCC2(CCN(C(=O)c3cccc(F)c3)CC2)C1	.	10%	.	.	-7%	.
Cc1cc(C)c(OCC(=O)Nc2ccc(S(=O)(=O)N3CCOCC3)cc2)c(C)c1	i	11µM*	-2%	0%	?	i
